Tested on in one assay: not listed separately
The experiment in a line: small-molecule microarray binders of probe aEGFR, primary screen, biochemical, biotinylated probe, 635/667 nm fluorescence (AID 1097).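 Further: probe is a biotinylated anti-EGFR antibody binding compounds printed on slides; score combines fluorescence near 667 nm and signal to noise of each spot.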 The settings on record: higher = more signal.
On to `C=CCN1Cc2ccccc2C[C@@]2(N=C(c3ccc(OCCCO)cc3)O[C@H]2c2ccccc2)C1=O`, for which the composite z-score was determined as 0.0047.
Still for that read-out and setting: to `CN(C)CCCCNC(=O)[C@H]1C[C@H]2C(=O)N3CCC[C@H]3C(=O)N2[C@H]1c1ccc(O)cc1` belongs -0.45; to `COC1(C)CN(Cc2ccccc2Br)[C@H](/C=C/c2ccccc2)[C@H](Cc2ccccc2)O1` (stereo partly specified), -0.159; to `COc1cc(OC)c(C(O)C2C=CC3C(=O)N(c4ccccc4)C(=O)C3N2Nc2ccc(C#N)cc2)cc1Br` (stereo unspecified), 0.621.
Same read-out and setting: to `O=C(O)[C@]1(Cc2ccccc2)N=C(c2ccc(OCCCO)cc2)O[C@@H]1c1ccccc1` belongs -0.208; to `O=C1c2ccccc2[C@@]2(Cc3ccccc3N(C3CC3)C2=O)[C@H](c2ccc(CO)cc2)N1C1CCCCC1`, -0.168; to `COCCOC(=O)N1C(=O)[C@@]2(c3cc(C#CCC(C(=O)OC)C(=O)OC)ccc31)[C@H](c1ccc(OCCO)cc1)N1[C@H](c3ccccc3)[C@H](c3ccccc3)OC(=O)[C@H]1[C@@H]2C(=O)N1CCN(c2ncccn2)CC1`, 0.0397.
On the same count and under the same terms, as for `O=C1O[C@@H](c2ccccc2)[C@@H](c2ccccc2)N2[C@@H](c3ccccc3OCCO)[C@]3(C(=O)Nc4ccc(C#CCCO)cc43)[C@@H](C(=O)N3CCN(c4ncccn4)CC3)[C@H]12`, the figure is -0.0858.
As to `COc1cc(CO)cc(I)c1O[C@H]1C=C(C(=O)NCCO)C[C@@H](N(CC2CCCCC2)C(=O)c2ccc(C(F)(F)F)cc2)[C@@H]1O`, the composite z-score is -0.0828.
Still for that read-out and setting: to `Cc1c(NC(=O)/C(C#N)=C/C=C/c2ccccc2[N+](=O)[O-])c(=O)n(-c2ccccc2)n1C` belongs -0.0043.
The same measure, in the same setting: to `CCC[C@@H]1C[C@@]1(CCC)[C@@H](NP(=O)(c1ccccc1)c1ccccc1)c1ccc(Cl)cc1` belongs -0.233; to `C=CCN1C(=O)[C@]2(CC=C)N=C(c3ccc(OCCCO)cc3)O[C@@H]2c2ccccc21`, 0.038.
On the same count and under the same terms, as for `O=C1c2ccccc2[C@](Cc2ccccc2I)(C(=O)NCCN2CCOCC2)[C@H](c2ccc(CO)cc2)N1Cc1ccccc1`, the figure is 0.225; as for `COC(=O)[C@@]1(Cc2ccc(F)cc2)[C@H]2c3cc(C(=O)N4CCCC4)n(CCc4c[nH]c5ccc(OC)cc45)c3C[C@H]2CN1C(=O)c1ccccc1`, 0.44; as for `O=C1c2ccccc2[C@](Cc2ccccc2I)(C(=O)NCc2ccccc2)[C@H](c2ccc(CO)cc2)N1C1CCCCC1`, 0.494.
In the case of `COCC(=C=CC[C@H](O)c1cccc(OCCO)c1)C[C@H](O)c1ccccn1`, the composite z-score was 0.0149.
The same measure, in the same setting: as for `CN1C2C=C(CCCO)C(C3C(=O)N(C(N)=O)C(=O)C32)C1c1cccs1` (stereo unspecified), the figure is 0.976; as for `CN(C)CCCNC(=O)[C@@H]1c2ccccc2C(=O)N(Cc2ccc(OC(F)(F)F)cc2)[C@H]1c1ccc(CO)cc1`, -0.171; as for `CC(C)(C)OC(=O)CC[C@]1(C(=O)NCCN2CCOCC2)N=C(c2ccc(OCCCO)cc2)O[C@H]1c1ccccc1`, 0.34.
On the same count and under the same terms, to `CC(C)CNC(=O)[C@@H]1c2ccccc2C(=O)N(Cc2cc(F)cc(C(F)(F)F)c2)[C@H]1c1ccc(CO)cc1` belongs -0.0214; to `C=C(/C(=C/C[C@@H](OC(=O)c1ccncc1)c1ccc(OCCO)cc1)c1cc(C(=O)OC)ccc1OC)C(C)C`, -0.0509.
Regarding `C=C(CCCC)/C(=C/C[C@@H](OC(=O)c1ccncc1)c1cccc(OCCO)c1)c1cnc2ccccc2c1`, the composite z-score is 0.0617.
The same measure, in the same setting: to `C=CCOC(=O)[C@H]1[C@@H]2C(=O)O[C@@H](c3ccccc3)[C@@H](c3ccccc3)N2[C@@H](c2ccc(OCCOC(=O)[C@H]3C[C@H]4C(=O)N[C@@H](Cc5ccccc5)C(=O)N4[C@H]3c3cccc(OCCO)c3)cc2)[C@]12C(=O)Nc1ccc(I)cc12` belongs -0.067.
Same read-out and setting: to `Cc1ccc(S[C@]2(C(=O)NC3CC3)CC(=O)N(Cc3ccccc3Cl)[C@@H]2c2ccc(CO)cc2I)cc1` belongs -0.0238.
The same measure, in the same setting: to `C[C@@H]1ON(c2ccc(C(=O)OC(C)(C)C)cc2)[C@H](c2ccc(Br)cc2)[C@H]1C(=O)N1C(=O)OC[C@H]1Cc1ccccc1` belongs 0.0338.

The test system of the next assay is Plasmodium falciparum Sir2 (PF13_0152, Sir2A). Kind of assay: pfSir2 binders on small-molecule microarrays, primary screen, biochemical, small-molecule microarray, 635 nm fluorescence (AID 1098).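 Further: score merges spot fluorescence intensity with its signal-to-noise ratio.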 The settings on record: small-molecule microarray binding, fluorescence 635 nm; higher = more signal.
`COc1ccc(C(O)C2C=CC3C(=O)N(c4ccccc4)C(=O)C3N2Nc2ccc(C#N)cc2)c2ccccc12` (stereo unspecified) returned a composite z-score of 1.2.
The same measure, in the same setting: to `COCCOC(=O)N1C(=O)[C@@]2(c3ccccc31)[C@H](C(=O)N1CCN(c3ncccn3)CC1)[C@H]1C(=O)O[C@H](c3ccccc3)[C@H](c3ccccc3)N1[C@@H]2c1ccc(OCCO)cc1` belongs 1.02; to `CC=CC(O)C1C=CC2C(=O)N(c3ccccc3)C(=O)C2N1Nc1ccccc1` (stereo unspecified), 1.37; to `Cc1ccc(S[C@]2(C(=O)NCC(F)(F)F)CC(=O)N(Cc3ccccc3)[C@@H]2c2ccc(CO)cc2)cc1`, 1.54.
Same read-out and setting: as for `[N-]=[N+]=Nc1ccccc1C[C@@]1(C(=O)O)N=C(c2ccc(OCCCO)cc2)O[C@@H]1c1ccccc1`, the figure is 1.56; as for `COCCCNC(=O)[C@]1(Cc2ccccc2CN=[N+]=[N-])N=C(c2ccc(OCCCO)cc2)O[C@@H]1c1ccccc1`, 0.465; as for `CC(C)OC(=O)CC(=O)CC(O)c1cccc(C#N)c1` (stereo unspecified), 0.431.
Same read-out and setting: as for `CCCC=C(CCC)[C@@H](NP(=O)(c1ccccc1)c1ccccc1)c1ccc(C(F)(F)F)cc1`, the figure is -1.78; as for `CCCN1C(=O)[C@]2(Cc3ccccc3)N=C(c3ccc(OCCCO)cc3)O[C@@H]2c2ccccc21`, 1.25.
`C[C@]12C(=O)N(CCCCCCO)[C@@H]3C(=O)N(c4ccc(Cl)cc4)CC=CC31O[C@@H]1/C=C\CCCOC(=O)C12` (stereo partly specified) had a composite z-score of 1.93.
On the same count and under the same terms, as for `COCCOC(=O)N1C(=O)[C@@]2(c3ccccc31)[C@H](c1ccc(OCCO)cc1)N1[C@H](c3ccccc3)[C@H](c3ccccc3)OC(=O)[C@H]1[C@@H]2C(=O)Nc1nc2ccccc2s1`, the figure is 1.45.
Still for that read-out and setting: as for `C=CCN1Cc2ccccc2C[C@@]2(N=C(c3ccc(OCCCO)cc3)O[C@H]2c2ccccc2)C1=O`, the figure is 0.907.
For `CN(C)CCCCNC(=O)[C@H]1C[C@H]2C(=O)N3CCC[C@H]3C(=O)N2[C@H]1c1ccc(O)cc1`, the composite z-score was 0.0292.
Same read-out and setting: to `COC1(C)CN(Cc2ccccc2Br)[C@H](/C=C/c2ccccc2)[C@H](Cc2ccccc2)O1` (stereo partly specified) belongs -0.525.
The same measure, in the same setting: to `COc1cc(OC)c(C(O)C2C=CC3C(=O)N(c4ccccc4)C(=O)C3N2Nc2ccc(C#N)cc2)cc1Br` (stereo unspecified) belongs 0.842.
Consider `O=C(O)[C@]1(Cc2ccccc2)N=C(c2ccc(OCCCO)cc2)O[C@@H]1c1ccccc1`, for which the composite z-score came to 0.122.
Turning to `O=C1c2ccccc2[C@@]2(Cc3ccccc3N(C3CC3)C2=O)[C@H](c2ccc(CO)cc2)N1C1CCCCC1`, the composite z-score is -1.5.
For the molecule `COCCOC(=O)N1C(=O)[C@@]2(c3cc(C#CCC(C(=O)OC)C(=O)OC)ccc31)[C@H](c1ccc(OCCO)cc1)N1[C@H](c3ccccc3)[C@H](c3ccccc3)OC(=O)[C@H]1[C@@H]2C(=O)N1CCN(c2ncccn2)CC1`, the composite z-score came to 1.36.
On the same count and under the same terms, to `O=C1O[C@@H](c2ccccc2)[C@@H](c2ccccc2)N2[C@@H](c3ccccc3OCCO)[C@]3(C(=O)Nc4ccc(C#CCCO)cc43)[C@@H](C(=O)N3CCN(c4ncccn4)CC3)[C@H]12` belongs 0.879.
On the same count and under the same terms, as for `COc1cc(CO)cc(I)c1O[C@H]1C=C(C(=O)NCCO)C[C@@H](N(CC2CCCCC2)C(=O)c2ccc(C(F)(F)F)cc2)[C@@H]1O`, the figure is 0.199.
On to `Cc1c(NC(=O)/C(C#N)=C/C=C/c2ccccc2[N+](=O)[O-])c(=O)n(-c2ccccc2)n1C`, for which the composite z-score is 1.03.
In turn, `CCC[C@@H]1C[C@@]1(CCC)[C@@H](NP(=O)(c1ccccc1)c1ccccc1)c1ccc(Cl)cc1` gave a composite z-score of 0.219.
On the same count and under the same terms, to `C=CCN1C(=O)[C@]2(CC=C)N=C(c3ccc(OCCCO)cc3)O[C@@H]2c2ccccc21` belongs 1.08.
Still for that read-out and setting: to `O=C1c2ccccc2[C@](Cc2ccccc2I)(C(=O)NCCN2CCOCC2)[C@H](c2ccc(CO)cc2)N1Cc1ccccc1` belongs 1.21; to `COC(=O)[C@@]1(Cc2ccc(F)cc2)[C@H]2c3cc(C(=O)N4CCCC4)n(CCc4c[nH]c5ccc(OC)cc45)c3C[C@H]2CN1C(=O)c1ccccc1`, 1.03.
The same measure, in the same setting: to `O=C1c2ccccc2[C@](Cc2ccccc2I)(C(=O)NCc2ccccc2)[C@H](c2ccc(CO)cc2)N1C1CCCCC1` belongs 0.851; to `COCC(=C=CC[C@H](O)c1cccc(OCCO)c1)C[C@H](O)c1ccccn1`, 0.543.
Molecule `CN1C2C=C(CCCO)C(C3C(=O)N(C(N)=O)C(=O)C32)C1c1cccs1` (stereo unspecified) showed a composite z-score of -0.254.
Consider `CN(C)CCCNC(=O)[C@@H]1c2ccccc2C(=O)N(Cc2ccc(OC(F)(F)F)cc2)[C@H]1c1ccc(CO)cc1`, for which the composite z-score was determined as 1.33.
The molecule `CC(C)(C)OC(=O)CC[C@]1(C(=O)NCCN2CCOCC2)N=C(c2ccc(OCCCO)cc2)O[C@H]1c1ccccc1` gave a composite z-score of 1.
Molecule `CC(C)CNC(=O)[C@@H]1c2ccccc2C(=O)N(Cc2cc(F)cc(C(F)(F)F)c2)[C@H]1c1ccc(CO)cc1` showed a composite z-score of 0.311.
On the same count and under the same terms, to `C=C(/C(=C/C[C@@H](OC(=O)c1ccncc1)c1ccc(OCCO)cc1)c1cc(C(=O)OC)ccc1OC)C(C)C` belongs 0.596.
On the same count and under the same terms, as for `C=C(CCCC)/C(=C/C[C@@H](OC(=O)c1ccncc1)c1cccc(OCCO)c1)c1cnc2ccccc2c1`, the figure is 0.148; as for `C=CCOC(=O)[C@H]1[C@@H]2C(=O)O[C@@H](c3ccccc3)[C@@H](c3ccccc3)N2[C@@H](c2ccc(OCCOC(=O)[C@H]3C[C@H]4C(=O)N[C@@H](Cc5ccccc5)C(=O)N4[C@H]3c3cccc(OCCO)c3)cc2)[C@]12C(=O)Nc1ccc(I)cc12`, 1.12; as for `Cc1ccc(S[C@]2(C(=O)NC3CC3)CC(=O)N(Cc3ccccc3Cl)[C@@H]2c2ccc(CO)cc2I)cc1`, 1.35.
On to `C[C@@H]1ON(c2ccc(C(=O)OC(C)(C)C)cc2)[C@H](c2ccc(Br)cc2)[C@H]1C(=O)N1C(=O)OC[C@H]1Cc1ccccc1`, for which the composite z-score was 0.992.
